Screening results as filed in PubChem BioAssay.
Shown are actives, neighbours in structure and some others; about 11% of the full set was active somewhere.
VP16 counter: inhibits Gal4-VP16 luciferase reporter, ROR gamma counter-screen | Potency, µM (titrated, usually from 53.6 µM), for inactives: at the top dose activity, negative = inhibition, hits mostly inhibitors | Drosophila S2 Gal4-VP16 UAS-luciferase, luminescence, 20 h | actives 3.5% (n = 310,000);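 note: Gal4-VP16 expression switched on by copper sulfate through the metallothionein promoter; potency is the fitted concentration of half-maximal effect; % is set by controls: 0 for no effect and ±100 for the full control effect; nearly all actives have a fitted effect of over 50% in size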
SW480 rerep: induces DNA re-replication in SW480 colon adenocarcinoma cells; SW480 DNA re-replication, Hoechst DNA content imaging, 48 h; Potency, µM (top dose mostly 46.1 µM), without a hit: at the highest dose re-replication activation, actives largely listed as activators; actives 1.8% (n = 340,000); note: potency is the fitted concentration of half-maximal effect; % of control where 0% means no effect; nearly all actives have a fitted effect of over 55% in size
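Image-based DNA-content assay: after two days of treatment, nuclei were labelled with the DNA dye Hoechst and imaged, and hits were compounds raising the count of nuclei showing high fluorescence intensity.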
IL1B secr inh: blocks inflammasome-driven IL-1 beta release; AID 743279; activity change, % at 57.5 µM; THP-1 LPS/ATP IL-1B secretion, AlphaLISA, 16 h; hits give low values; actives 4.7% (n = 360,000); in the data active = activity change below about -50%; inconclusive = mostly about -30% to -49%; note: % is set by controls: 0 for no effect and ±100 for the full control effect
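THP-1 cells pretreated 1 hr with compounds (up to 57.5 uM final), then stimulated with LPS (250 ng/mL final) plus ATP (1.25 mM final); secreted IL-1B measured by AlphaLISA after 16 hr, decreased signal indicating inhibition.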
MCF10A rereplic: induces DNA re-replication in MCF 10a normal breast cells; Potency, µM (series often up to 46.1 µM), for inactives: top-dose activity, positive = re-replication, actives largely listed as activators; actives 2.9% (n = 350,000); MCF 10A DNA re-replication, Hoechst nuclear intensity, 48 h; note: potency is the fitted concentration of half-maximal effect; % of control where 0% means no effect; nearly all actives have a fitted effect of over 50% in size
RORg inh: ROR gamma (mouse) transcription inhibition; P51450; Drosophila S2 Gal4-RORgamma UAS-luciferase reporter, 20 h; Potency, µM (doses to about 53.6 µM), inactives show at the highest dose activity change, negative = inhibition, actives largely listed as inhibitors; actives 5.4% (n = 310,000); AID 2551; note: potency is the fitted concentration of half-maximal effect; % is set by controls: 0 for no effect and ±100 for the full control effect; nearly all actives have a fitted effect of over 60% in size
Target sequence (P51450 whole entry, looked up, the tested form may be a part): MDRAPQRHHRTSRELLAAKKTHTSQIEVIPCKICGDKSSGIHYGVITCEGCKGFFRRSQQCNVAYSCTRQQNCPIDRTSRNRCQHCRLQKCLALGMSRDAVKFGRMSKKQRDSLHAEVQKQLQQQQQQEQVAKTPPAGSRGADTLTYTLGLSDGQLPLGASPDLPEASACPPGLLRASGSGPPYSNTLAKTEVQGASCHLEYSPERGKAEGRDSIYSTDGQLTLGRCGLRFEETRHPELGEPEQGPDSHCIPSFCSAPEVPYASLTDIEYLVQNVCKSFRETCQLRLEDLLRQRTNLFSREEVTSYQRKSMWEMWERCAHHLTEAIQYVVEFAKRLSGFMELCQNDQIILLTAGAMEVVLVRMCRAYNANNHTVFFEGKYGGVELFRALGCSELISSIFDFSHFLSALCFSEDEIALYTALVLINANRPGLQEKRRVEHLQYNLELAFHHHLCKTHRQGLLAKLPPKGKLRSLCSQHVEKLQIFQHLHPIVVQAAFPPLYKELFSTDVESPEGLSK
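Using a luciferase readout, inhibitors were identified by reduced reporter activity in Drosophila cells coexpressing a copper-inducible Gal4–ROR gamma fusion and UAS-driven Photinus luciferase, incubated 20 hr after 700 uM copper sulfate.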
* hit, by the source's call; u = inconclusive; x = no result given; [ ] = dose if it differs, or a comment. Unless noted, calls come from the whole dose curve; as a rule, active = well fitted curve in the direction sought with a large enough effect; inconclusive = small, poorly fitted or top-dose-only effect, or another doubt; inactive = no such curve, though single readings can be large; an effect the other way counts as inactive or inconclusive.

SMILES	VP16 counter	SW480 rerep	IL1B secr inh	MCF10A rereplic	RORg inh
CCOc1cc(-c2cc(-c3ccc(C)cc3)nc(N)c2C#N)ccc1O	-21%	16µM*	18	21µM*	10%
CC(=O)c1ccc(OCC(=O)NC(=O)NC2CCCC2)cc1	x	x	25	x	x
CC(=O)c1cccc(NC(=O)Nc2ccc3c(c2)CCC3)c1	7.9µM*	-2%	-1	7%	7.1µM*
O=C1NC(Cc2c[nH]c3ccccc23)C(=O)N1Cc1ccc(CN2C(=O)NC(Cc3c[nH]c4ccccc34)C2=O)cc1 (centres undefined)	-9%	27%	-14	21µM*	0%
COc1ccc(-c2cc(C(=O)OCC(=O)c3cccc([N+](=O)[O-])c3)c3cc(C)ccc3n2)cc1	-3%	0%	-13	18µM*	-2%
C[C@@H]1C=CCC(=O)OC[C@H](C)C(=O)OC[C@H]2O[C@H]1C=C[C@@H]2O	-1%[10 µM]	x	x	x	4%[10 µM]
Cc1nn(Cc2c(F)cccc2Cl)c(C)c1NC(=O)C1CC1	-9%	0.52µM*	4	1%	14%
Cc1cc([N+](=O)[O-])c(C)cc1-c1ccc(/C=N/NC(=O)c2cccnc2)o1	u	5%	-23	10%	8.9µM*
COC(Cc1nnc(SC)n1-c1ccccc1)OC	4%	0%	11	10%	5%
Cc1ccccc1NC(=S)N(C)Cc1cccs1	2%	2%	16	0%	u
c1ccc(-c2nnc(-c3ccccn3)s2)nc1	5%	-8%	-10	7%	1.8µM*
Cc1nc2cnc(N3CCNCC3)nc2n(-c2ccccc2)c1=O	8%	x	x	x	-9%
CCOc1ccccc1C(=O)Nc1ccsc1C(=O)OC	0%	5.8µM*	-3	7.3µM*	31%
Cc1c(Cl)cc(C(C)C)c(O)c1CN1CCOCC1	x	8%	7	13%	x
CN(Cc1nc(Cc2ccccc2F)no1)[C@@H]1CS(=O)(=O)C[C@H]1O	-1%	29%	-7	9%	2%
CCOC(=O)c1cc([N+](=O)[O-])c([N+](=O)[O-])cc1NC(C)=O	3.2µM*	u	-81*	10µM*	5µM*
Cc1ccc(C(=O)c2sc3c(c2N)c(=O)[nH]c(=O)n3CCc2ccccc2)cc1	-8%	u	27	9.2µM*	-1%
O=c1c2cc(Br)ccc2[nH]c(=S)n1Cc1cccnc1	u	2%	85	20%	1.1µM*
COc1cccc(NC(=O)Nc2nnc(COCCO)s2)c1	x	x	-13	x	x
COc1cccc(NC(=S)N(CCCN2CCOCC2)Cc2cn(C)c3ccccc23)c1	u	4%	-13	10%	18µM*
Cc1ccc(OCCn2cc(C(=S)N3CCCC3)c3ccccc32)cc1C	-2%[0.365 µM]	u	-15	u	6.3µM*
CCn1c(=N)n(CC(O)COc2cccc(C)c2)c2ccccc21 (centres undefined)	-12%	u	u	u	34%
Cc1ccc(NC(=O)CSc2nc3ccccc3c(=O)n2CCCN2CCCCC2)cc1Cl	u	-3%	-87*	23µM*	u
C[C@@H](C(=O)NCCc1ccccc1)N1C(=O)N2CCc3c([nH]c4ccccc34)[C@@]2(C)C1=O	-21%	4%	7	-7%	28%
CCOC(=O)CN(C(=O)c1snc(C(N)=O)c1N)C(C(=O)NC1CCCCC1)c1ccc(F)cc1 (centres undefined)	2%	u	-7	3%	9%
SMILES	VP16 counter	SW480 rerep	IL1B secr inh	MCF10A rereplic	RORg inh
Cc1cc(=O)[nH]c(SCC(=O)Nc2nc(-c3ccccc3)cs2)n1	12%	-6%	41	6%	35%
CCc1ccc(OCC(=O)N2CC(C(N)=O)Oc3ccccc32)cc1 (centres undefined)	-1%	-43%	3	-2%	-7%
O=Cc1sc(Nc2ccccc2)nc1Cl	u	11%	-17	u	33%
CCNC(=S)N/N=C(\C)c1cc2ccccc2o1	7.9µM*	-2%	-52*	-4%	3.5µM*
Cc1nn(C)c(C)c1CN(Cc1nc(-c2ccc(F)cc2F)oc1C)C1CC1	-7%	5%	-23	11%	0%
CC(=O)N(C(C)=O)c1ccc2c(c1)OCCO2	x	x	-1	x	x
CCC1(c2ccc(Cl)cc2)NC(=S)N(c2ccc(C)cc2)N1 (centres undefined)	1%	-1%	41	u	1.8µM*
CCc1ccc(NC(=O)Nc2ccon2)cc1	-12%	-9%	u	-10%	15%
O=C(Nc1ccccc1)OCc1cc(-c2ccccc2Cl)on1	4%	-5%	u	26µM*	u
COc1cccc(/C=N/NC(=O)C(=O)N/N=C/c2cccc(OC)c2OC)c1OC	-1%	16µM*	6	7%	-6%
CN(C)CCCN(C(=O)c1ccc(S(=O)(=O)N(C)Cc2ccccc2)cc1)c1nc2cc3c(cc2s1)OCO3	u	u	-51*	11%	8.9µM*
Cc1cccc(C)c1OC(=O)CSc1nnc(-c2ccccc2O)o1	u	0%	-15	18µM*	u
COc1ccccc1CCC(=O)OCC(=O)NC1CC1	x	-1%	10	-1%	x
COC(=O)c1cn(NC(=O)C2CCC(C)CC2)c(=O)c2ccccc12 (centres undefined)	-3%	-3%	-20	1%	-5%
COc1ccc(C(=O)C2CCCN(Cc3cc(Cl)ccc3O)C2)c(OC)c1 (centres undefined)	-13%	10%	-65*	17%	u
CCOC(=O)c1ccc(NC(=O)CCS(=O)(=O)Cc2ccccc2)cc1	-2%	10%	7	u	0%
CC(C)N(c1ccccc1)c1ccc(NC(=O)[C@@H]2O[C@H](CO)[C@H](O)[C@H](O)[C@H]2O)cc1	x	x	22	x	x
O=C(NC1CC1)c1ccc(CSCc2ccc(Cl)cc2)o1	x	x	-15	x	x
COc1cc(C(CC(=O)Nc2ccc(C)cn2)N2Cc3ccccc3C2=O)cc(OC)c1OC (centres undefined)	-1%	-4%	24	1%	1%
CCOC(=O)c1nc(N/N=C/c2ccccc2)sc1Br	u	5%	u	u	18µM*
CCCCCC(=O)N1C[C@@H](O)[C@H](n2cc(-c3ccc(F)cc3)nn2)C[C@@H]1c1ccc(Cl)cc1	x	x	-56*	x	x
COc1cc(/C=C/c2nc3ccccc3c(=O)[nH]2)ccc1OC(F)F	0%	0%	u	-1%	2%
CC(Cc1cccs1)NC(=O)Nc1ccc([N+](=O)[O-])cc1 (centres undefined)	15%	-19%	-14	6%	u
